Laboratory results taken from the supplement of paper PMC13380429.
A number with no mark means an inactive call.

System: Vero E6 infected with SARS-CoV-2
Assay: inhibition of SARS-CoV-2 cytopathic effect; higher = more antiviral protection, active = above 15
Conditions: 48 h

Row | Compound | inhibition of SARS-CoV-2 cytopathic effect (1 nM) [%] | inhibition of SARS-CoV-2 cytopathic effect (8.33 nM) [%] | inhibition of SARS-CoV-2 cytopathic effect (100 nM) | inhibition of SARS-CoV-2 cytopathic effect (833.33 nM) [%] | inhibition of SARS-CoV-2 cytopathic effect (10000 nM)
1 | O=S(=O)(N[C@H](CO)C(C(F)(F)F)C(F)(F)F)c1ccc(Cl)s1 [begacestat] | -4.03 | -5.1 | -1.3% | -4.51 | -7.85%
2 | COC(=O)Nc1ccc2[nH]cc(CCNC(C)=O)c2c1 | -2.08 | -0.32 | -1.52% | -7.74 | -1.85%
3 | CCCOc1ccc2c(c1)CC[C@@H]1[C@@H]2CC[C@]2(C)[C@@H](OC)CC[C@@H]12 [promestriene] | -1.76 | -1.33 | -0.65% | -2.33 | -2.79%
4 | CCN(c1cc(C#CCN2CCOCC2)cc(C(=O)NCc2c(C)cc(C)[nH]c2=O)c1C)[C@H]1CC[C@H](N(C)CCOC)CC1 | -1.56 | -1.99 | 3.36% | -2.9 | -5.69%
5 | COc1ccc(-c2coc3cc(O)ccc3c2=O)cc1 [formononetin] | 0.45 | 1.81 | 1.27% | -2.13 | -0.02%
6 | COC(=O)C[C@](O)(CCCC(C)(C)O)C(=O)O[C@@H]1C(OC)=C[C@]23CCCN2CCc2cc4c(cc2[C@H]13)OCO4 [homoharringtonine] | 1.04 | 2.85 | 26.2% (active) | 4.43 | -23.7%
7 | Cn1c(=O)c2[nH]c(Br)nc2n(C)c1=O [pamabrom] | 1.59 | 0.19 | 1.39% | 1.95 | -3.72%
8 | COc1cc(C)c(/C=C/C(C)=C/C=C/C(C)=C/C(=O)O)c(C)c1C [acitretin] | 0.15 | -1.89 | 0.02% | -0.64 | -0.58%
9 | O.O.O.O.O=C([O-])CC(O)(CC(=O)[O-])C(=O)[O-].[Li+].[Li+].[Li+] [lithium-citrate] | 0.34 | -0.51 | -1.43% | 1.38 | 1.33%
10 | O=C(O)CCc1nc(-c2ccccc2)c(-c2ccccc2)o1 [oxaprozin] | -1.4 | -2.65 | -0.38% | -0.99 | 0.84%
11 | Clc1cccc2c1CN(C1=NCCN1)C2 | 1.97 | 3.31 | 3.22% | 2.65 | -2.32%
12 | CN(C)c1ccc2nc3ccc(=[N+](C)C)cc-3sc2c1 [methylene-blue] | -2.26 | -2.37 | -2.19% | 8.6 | -7.29%
13 | CN[C@H](CNC(=O)N1CCC[C@@H]([C@@H](OCCNC(=O)OC)c2cccc(Cl)c2)C1)C[C@H]1CCCOC1 | 1.34 | -1.3 | 1.14% | -0.1 | 3.16%
14 | CN(C)Cc1ccc(S(=O)(=O)n2ccc(/C=C/C(=O)NO)c2)cc1 [resminostat] | 0.52 | -2.34 | -0.22% | -9.24 | -24.5%
15 | Cc1nc2c(c(=O)[nH]1)CSCC2 | 1.12 | -1.82 | 0.46% | 0.11 | 4.1%
16 | NC(=O)c1noc([C@H](CCCC2CCCCC2)CC(=O)NO)n1 | 1.44 | -2.89 | 0.07% | -1.38 | -7.78%
17 | O=Nc1ccc(O)c2ncccc12 | 3.04 | -4.1 | 1.42% | 13.5 | 19.6% (active)
18 | Cc1c(NC(=O)N2CCOCC2)ccc2c1c1ccccc1n2C(C)C | 0.94 | -0.34 | -2.07% | 2.48 | 0.62%
19 | CC1(C)OC[C@H](NC(=O)Nc2ccc(Br)cc2Br)[C@H](c2ccccc2)O1 | -1.15 | 0.87 | -2.04% | -3.68 | -5.84%
20 | Oc1ccc(Cl)c2c1CCC2 [chlorindanol] | 1.21 | -1.76 | -1.84% | -1.95 | 4.12%
21 | CCC(Cc1c(I)cc(I)c(N)c1I)C(=O)O (stereo not given) [iopanic-acid] | 2.78 | 2.89 | 1.6% | 0.47 | 2.12%

Row | Compound | inhibition of SARS-CoV-2 cytopathic effect (1 nM) [%] | inhibition of SARS-CoV-2 cytopathic effect (8.33 nM) [%] | inhibition of SARS-CoV-2 cytopathic effect (100 nM) | inhibition of SARS-CoV-2 cytopathic effect (833.33 nM) [%] | inhibition of SARS-CoV-2 cytopathic effect (10000 nM)
22 | O=S(=O)(O)NC1CCCCC1 [cyclamic-acid] | -3.13 | 1.15 | 1.07% | 0.19 | -3.53%
23 | Cc1noc(NS(=O)(=O)c2cccc3c(N(C)C)cccc23)c1C | 0.18 | 0.76 | 0.03% | 1.44 | 0.04%
24 | Cc1ccc2c(N3CCN(CCc4cccc(N5CCNC5=O)c4)CC3)cccc2n1 | -2.94 | -3.04 | -3.97% | 1.55 | 1.48%
25 | COc1ccc(Cl)c(Nc2nc3ccccc3nc2NS(=O)(=O)c2cccc(NC(=O)C(C)(C)N)c2)c1 [pilaralisib] | 0.3 | 0.48 | 1.1% | 0.71 | -1.82%
26 | NC(=O)c1ccccc1O [salicylamide] | -0.95 | 2.62 | 5.65% | 3.83 | 0.13%
27 | CN(C)CCN1C(=O)c2cccc3cc(N)cc(c23)C1=O [amonafide] | 4.04 | 2.14 | 1.57% | 3.27 | -6.16%
28 | O=C(NC1(c2ccccc2)CC1)c1c(CN2CCC(N3CCCCC3)CC2)c(-c2cccc(C(F)(F)F)c2)nc2cc(Br)ccc12 | 1.74 | 3.71 | 1.73% | -4.53 | -13.1%
29 | NC(=O)[C@@H]1CC[C@@H]2CN1C(=O)N2OS(=O)(=O)O [avibactam] | -1.08 | 0.92 | -0.14% | 0.95 | 1.7%
30 | Cn1c(=O)c2c(ncn2CCO)n(C)c1=O [etofylline] | 0.6 | 0.32 | -0.66% | -1.82 | -1.01%
31 | Cn1cnnc1Sc1c([N+](=O)[O-])ncn1C | 3.11 | 1.9 | 2.13% | 5 | 2.84%
32 | COc1ccc2cc(OCC3(C(=O)O)CN(C(=O)c4ccc(F)cc4)C3)ccc2c1 | 2.48 | 0 | 1.35% | 2.44 | 1.77%
33 | NCCCCN=C(N)N [agmatine] | 2.36 | 2.56 | -1.24% | -2.12 | -4.69%
34 | CO/N=C(\C(=O)N[C@@H]1C(=O)N2C(C(=O)OCOC(=O)C(C)(C)C)=C(C)CS[C@H]12)c1csc(N)n1 [cefetamet-pivoxil] | -1.77 | -0.88 | -2.82% | -0.78 | -2.04%
35 | CCc1nn(CCO)c(CC)c1Oc1cc(C#N)cc(C#N)c1 [lersivirine] | 2.25 | 2.52 | 2.57% | 0.87 | 2.19%
36 | c1ccc(C(NCCNC(c2ccccc2)c2ccccc2)c2ccccc2)cc1 | -3.48 | -3.4 | 3.81% | 2.97 | -0.01%
37 | Oc1cc(O)c2cc(O)c(-c3cc(O)c(O)c(O)c3)[o+]c2c1 [delphinidin] | -3.03 | -3.65 | -0.94% | -1.2 | -3.76%
38 | C[C@@]1(O)[C@H](O)[C@@H](CO)O[C@H]1n1cnc2c(NC3CCCC3)nc(Cl)nc21 | 1.63 | 2.06 | 1.32% | 0.53 | -0.13%
39 | CC(C)(O)CNc1nc(Nc2ccnc(C(F)(F)F)c2)nc(-c2cccc(C(F)(F)F)n2)n1 [enasidenib] | -2.39 | -0.28 | -1.11% | -2.37 | -1.07%
40 | Nc1cc(-c2ccncc2)c[nH]c1=O [amrinone] | 3.03 | 3.76 | -3.46% | -6.26 | 1.36%
41 | CC(=O)N[C@@H](CCC(N)=O)C(=O)O [aceglutamide] | 1.69 | 3.16 | 6.3% | 1.78 | -5.34%
42 | O=C(Nc1cnc(Cl)nc1)c1ccc(F)c(F)c1 | 1.95 | 1.13 | 2.59% | -0.85 | 0.14%
